Experimental data taken from PubChem BioAssay AID720706 (Broad Institute, 2013).
In all, about 350,000 compounds went through this assay and about 5,500 (1.6%) were called active.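 Rule for the calls: active = significant combined selectivity score with lowered wild-type GFP, culture density cut under 30%, mutant RFP and density less affected; inactive = any of these conditions unmet.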 Many of the other results were omitted from the sample, so actives are more common in it than they were.

assay: reduced GFP signal of wild-type E. coli, primary screen, bacterial rRNA inhibitor project, GFP/RFP fluorescence, OD600, single point (AID 720706); conditions: E. coli WT GFP vs humanized-ribosome RFP mutants, 24 h; GFP signal change (wild-type ribosome): stronger effect = lower value, DMSO median 0, no signal -100; OD600 change: measured here: OD600 growth, DMSO median 0, no signal -100; RFP signal change: measured here: RFP humanized mutant strains, DMSO median 0, no signal -100, concentration not given here

Row | SMILES | GFP signal change (wild-type ribosome) | OD600 change [%] | RFP signal change [%]
1 | CCNC(=O)c1cccc(NC(=O)C2CC(=O)N(CCc3ccccc3)C2)c1 (stereo not drawn) | 8.73% (inactive) | 3.98 | 1.88
2 | Cc1noc(C)c1S(=O)(=O)Nc1ccc2c(c1)CC(=O)N([C@H](C)CO)C[C@@H](C)[C@@H](CN(C)Cc1ccncc1)O2 | -1.08% (inactive) | 6.97 | 0.021
3 | Cc1noc(C)c1NC(=O)Nc1ccc2c(c1)C(=O)N([C@H](C)CO)C[C@@H](C)[C@H](CN(C)Cc1ccncc1)O2 | 0.165% (inactive) | 5.53 | -0.035
4 | Cc1noc(C)c1S(=O)(=O)Nc1ccc2c(c1)CC(=O)N([C@@H](C)CO)C[C@H](C)[C@H](CN(C)C(=O)Nc1cccc3ccccc13)O2 | -2.17% (inactive) | -1.79 | 1.2
5 | CCc1c(C)c2ccc(OC3CCCCC3=O)cc2oc1=O (stereo not drawn) | 1.77% (inactive) | -3.25 | 1.07
6 | O=C(O)c1ccc(NS(=O)(=O)c2cccc3nsnc23)cc1 | 12.3% (inactive) | 9.27 | 0.548
7 | Nc1ccccc1Sc1cc(Cl)nnc1Cl | 2.47% (inactive) | 3.13 | -2.25
8 | O=[N+]([O-])c1cccc(/C([O-])=C(/C(=S)Nc2ccccc2F)[n+]2ccccc2)c1 | 4.97% (inactive) | 13.1 | 6.65
9 | O=C(Nc1ccccc1)N1CCCCN2[C@H](CO)[C@@H](c3ccc(-c4ccccc4F)cc3)[C@H]2C1 | -59.5% (inactive) | -71.8 | -17.2
10 | CC1CCCCC12NC(=O)N(CC(=O)OCc1c(F)cccc1Cl)C2=O (stereo not drawn) | -24.1% (active) | -16.3 | 0.314
11 | CCCCCn1nnnc1-c1nc2cc3ccccc3cc2[nH]c1=O | -19.2% (active) | -5.54 | 8.22
12 | C[C@@H]1CN([C@H](C)CO)C(=O)c2cc(-c3ccncc3)cnc2O[C@H]1CN(C)C | -0.119% (inactive) | 3.91 | 0.159
13 | CCOC(=O)c1sc(/N=C/C2=C(O)CC(C)(C)CC2=O)c(C(=O)OCC)c1C | -22.9% (active) | -5.5 | -2.5
14 | Cc1cccc(NC(=O)c2ccc(S(=O)(=O)N(C)c3ccccc3)cc2)n1 | -16.8% (active) | -25 | 1.23
15 | CNC[C@H]1Oc2ccc(NC(=O)NC(C)C)cc2C(=O)N(C)C[C@@H]1C | 4.42% (inactive) | 7.25 | 0.095
16 | COc1ccc(-c2ccc3c(c2)C2CC3CCN2CCC#N)cc1 (stereo not drawn) | -28.2% (active) | -19.1 | -3.22
17 | COc1ccc2c3c([nH]c2c1)[C@@H](CO)N(C(=O)C1CC1)CC31CCN(C(=O)c2ccncc2)CC1 | 4.87% (inactive) | 6.99 | -3.09
18 | CCCCN1CC(C)(C)[C@H](CC(=O)Nc2ccc(Br)cc2)C1=O | -12.6% (inactive) | -27.4 | -4.18
19 | COC(=O)c1ccc(CSc2nc3ccccc3c(=O)n2-c2cccc(OC)c2)o1 | 1.15% (inactive) | -0.729 | 0.461
20 | C[C@@H]1CN([C@H](C)CO)C(=O)c2cc(NC(=O)CCN3CCOCC3)ccc2O[C@H]1CN(C)Cc1ccc(Oc2ccccc2)cc1 | -0.524% (inactive) | 2.21 | -0.41
21 | CCC(C)CN1C(=O)CN(S(C)(=O)=O)CC1(C)C(=O)Nc1ccc2c(c1)OCCO2 (stereo not drawn) | 11.4% (inactive) | 6.25 | 0.462

Row | SMILES | GFP signal change (wild-type ribosome) | OD600 change [%] | RFP signal change [%]
22 | CCOc1ccc(/C(O)=C2\C(=O)C(=O)N(c3ccc(OC)cc3)C2c2ccccc2[N+](=O)[O-])cc1 (stereo not drawn) | -20.6% (active) | 6.17 | 5.06
23 | C[C@@H]1CN([C@H](C)CO)C(=O)c2cc(C#CC3CC3)cnc2O[C@H]1CN(C)C(=O)CC1CC1 | 0.803% (inactive) | 4.53 | -4.43
24 | O=C(Cc1ccccc1)N1N=C(c2ccncc2)CC1(O)C(F)(F)F (stereo not drawn) | 7.85% (inactive) | -1.11 | 2.05
25 | CN(C)CCCN(C(=O)c1ccc(S(=O)(=O)N2CCCCCC2)cc1)c1nc2cc3c(cc2s1)OCCO3 | -30% (active) | -20.1 | 0.23
26 | COC(=O)[C@@]1(C)[C@H]2C(=O)N(Cc3ccccc3)C(=O)[C@H]2[C@H]2CN=C(SCC3CC3)N21 | -47.6% (inactive) | -80 | -15.4
27 | C[C@@H]1CCCCO[C@@H](CN(C)C(=O)c2ccccc2)[C@H](C)CN([C@@H](C)CO)C(=O)c2cc(NS(=O)(=O)c3cn(C)cn3)ccc2O1 | 4.03% (inactive) | 4.12 | -1.99
28 | Cc1cc(NC(=O)c2cc3ccccc3o2)no1 | -2.45% (inactive) | 5.97 | 7.13
29 | COc1cccc(CN2CC3(CN(Cc4ccccn4)C3)c3c([nH]c4cc(OC)ccc34)[C@@H]2CO)c1 | 0.969% (inactive) | 8.73 | 5.99
30 | Cc1cc(C(=O)Nc2ccc3c(c2)C(=O)N(C)[C@@H]2CC[C@H](CC(=O)NC4CCCC4)O[C@@H]2CO3)no1 | 1.76% (inactive) | 5.25 | 2.11
31 | C[C@@H]1CN([C@H](C)CO)C(=O)c2cc(-c3cncnc3)cnc2O[C@@H]1CN(C)Cc1ccc(Oc2ccccc2)cc1 | 1.64% (inactive) | 8.99 | 0.949
32 | COc1ccc(/C=C2\CCc3ccccc3C2=O)c(OC)c1OC | -21.9% (active) | -16.9 | -4.31
33 | CC(=O)/C(=N\Nc1ccc(Cl)cc1Cl)Sc1cccc2cccnc12 | -8.55% (inactive) | -0.275 | -1.79
34 | C[C@@H]1CN([C@@H](C)CO)S(=O)(=O)c2ccc(/C=C/c3ccccc3)cc2O[C@@H]1CN(C)C(=O)Nc1cc(F)ccc1F | -1.81% (inactive) | 7.09 | -0.095
35 | C[C@H](CO)N1C[C@H](C)[C@@H](CN(C)Cc2ccccc2)Oc2c(NC(=O)CCCCCC(=O)Nc3ccccc3N)cccc2C1=O | -10% (inactive) | -16.3 | 2.5
36 | CC(C)(C)OC(=O)N1CCC(C(=O)Nc2cccc(C(=O)NCCc3ccccc3)c2)CC1 | 2.29% (inactive) | 6.05 | 0.0785
37 | COc1ccc(Cl)cc1NC(=O)C(C)N1CCc2ccccc21 (stereo not drawn) | -31% (active) | -24.4 | -3.11
38 | CCS(=O)(=O)N1CC(=O)N2[C@H](C1)[C@@H](c1ccc(C#Cc3ccc(F)cc3)cc1)[C@@H]2CO | -26.6% (inactive) | -55.5 | 8.02
39 | CCCNC(=O)C[C@H]1CC[C@H]2[C@@H](COC[C@H](O)CN2C(=O)Nc2c(C)noc2C)O1 | -3% (inactive) | 7.33 | -4.75
40 | C[C@H](CO)N1C[C@H](C)[C@H](CN(C)CC2CCCCC2)Oc2ccc(NC(=O)CCCCCC(=O)Nc3ccccc3N)cc2C1=O | 3.67% (inactive) | 1.29 | 2.33
41 | Cc1ccc(C(=O)OCC(=O)N2CC(C)CC(C)C2)cc1S(=O)(=O)N1CCCCC1 (stereo not drawn) | -26.5% (inactive) | -33.2 | -6.95
